Columns and labels:
Experiment in all cases: DAPPL (digital affinity profiling via proximity ligation, sequencing); 10 mM Tris-HCl pH 7.5, 50 mM NaCl, 1 mM DTT, 4% glycerol, room temperature, 30 min; GST-TFs on glutathione beads, 16-mer random dsDNA library, 0.1% formaldehyde crosslink after washing; high values mean tight binding
FEV = target: T1, FEV (Homo sapiens, UniProt Q99581 1-238); conditions: protein: recombinant; tags: N-terminal GST; dsDNA, one strand shown
T1 sequence: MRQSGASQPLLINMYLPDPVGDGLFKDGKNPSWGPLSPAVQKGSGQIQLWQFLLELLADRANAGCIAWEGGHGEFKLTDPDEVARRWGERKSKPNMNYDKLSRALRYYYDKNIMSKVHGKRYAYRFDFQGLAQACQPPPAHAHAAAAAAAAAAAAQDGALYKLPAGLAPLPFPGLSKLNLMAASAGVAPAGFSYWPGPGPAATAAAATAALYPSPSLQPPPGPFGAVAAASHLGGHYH
In short: (§1)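 Yeast served to express human transcription factors as GST fusions, which were then captured on glutathione beads and labelled with DNA barcodes. Pooled with a tag-only sample, they were incubated with 200 nmole of a 16-mer random double-stranded DNA library for 30 min at room temperature in Tris/NaCl/DTT/glycerol buffer, washed, crosslinked with 0.1% formaldehyde, ligated by proximity, amplified by PCR and sequenced. Dividing each hexamer's read frequency for a factor by its frequency for the tag-only sample gives the binding signal.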

ETV5 = ETV5 (Homo sapiens, UniProt P41161 1-510); conditions: protein: recombinant; tags: N-terminal GST; dsDNA, one strand shown
Sequence of ETV5 (P41161 whole entry): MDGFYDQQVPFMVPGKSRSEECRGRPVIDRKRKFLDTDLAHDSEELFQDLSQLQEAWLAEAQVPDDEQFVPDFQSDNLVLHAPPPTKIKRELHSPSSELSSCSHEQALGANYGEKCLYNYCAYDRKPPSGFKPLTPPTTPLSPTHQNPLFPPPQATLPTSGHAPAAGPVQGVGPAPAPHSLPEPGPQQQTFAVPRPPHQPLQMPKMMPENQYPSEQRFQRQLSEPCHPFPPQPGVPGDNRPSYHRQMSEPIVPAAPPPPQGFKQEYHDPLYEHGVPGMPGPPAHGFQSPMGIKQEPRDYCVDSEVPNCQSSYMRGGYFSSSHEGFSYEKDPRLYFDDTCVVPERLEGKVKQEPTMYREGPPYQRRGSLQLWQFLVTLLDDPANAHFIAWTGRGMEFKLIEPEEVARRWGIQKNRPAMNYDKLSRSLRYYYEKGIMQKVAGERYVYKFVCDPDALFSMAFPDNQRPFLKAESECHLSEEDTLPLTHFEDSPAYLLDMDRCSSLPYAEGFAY
In short: as §1

HSF1 = HSF1 (Homo sapiens, UniProt Q00613 1-529); conditions: protein: recombinant; tags: N-terminal GST; chain copies: 3; dsDNA, one strand shown
Sequence of HSF1 (Q00613 whole entry): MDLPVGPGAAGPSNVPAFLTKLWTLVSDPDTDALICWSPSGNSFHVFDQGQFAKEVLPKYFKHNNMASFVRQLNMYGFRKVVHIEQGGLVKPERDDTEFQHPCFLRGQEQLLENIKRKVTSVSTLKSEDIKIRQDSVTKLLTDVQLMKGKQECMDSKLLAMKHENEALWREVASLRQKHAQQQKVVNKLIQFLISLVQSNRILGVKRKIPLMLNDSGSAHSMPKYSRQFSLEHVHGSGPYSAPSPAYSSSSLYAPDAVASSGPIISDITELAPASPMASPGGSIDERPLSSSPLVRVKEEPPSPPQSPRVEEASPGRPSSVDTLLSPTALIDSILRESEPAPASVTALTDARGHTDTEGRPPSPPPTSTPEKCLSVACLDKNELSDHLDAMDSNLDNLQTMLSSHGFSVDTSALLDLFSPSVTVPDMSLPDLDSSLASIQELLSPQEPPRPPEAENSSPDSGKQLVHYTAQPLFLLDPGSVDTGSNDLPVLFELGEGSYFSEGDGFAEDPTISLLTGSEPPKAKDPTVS
In short: as §1

SPIC = target: T2, SPIC (Homo sapiens, UniProt Q8N5J4 1-248); conditions: protein: recombinant; tags: N-terminal GST; dsDNA, one strand shown
T2 sequence: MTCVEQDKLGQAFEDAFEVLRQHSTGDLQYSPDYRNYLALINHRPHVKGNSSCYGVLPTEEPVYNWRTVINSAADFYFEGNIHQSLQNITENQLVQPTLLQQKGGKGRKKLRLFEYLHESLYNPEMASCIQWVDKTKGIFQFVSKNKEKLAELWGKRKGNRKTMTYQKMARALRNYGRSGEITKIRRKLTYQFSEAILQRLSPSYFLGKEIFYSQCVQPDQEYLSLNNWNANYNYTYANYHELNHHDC
In short: as §1

ELF4 = ELF4 (Homo sapiens, UniProt Q99607 1-663); conditions: protein: recombinant; tags: N-terminal GST; dsDNA, one strand shown
Sequence of ELF4 (Q99607 whole entry): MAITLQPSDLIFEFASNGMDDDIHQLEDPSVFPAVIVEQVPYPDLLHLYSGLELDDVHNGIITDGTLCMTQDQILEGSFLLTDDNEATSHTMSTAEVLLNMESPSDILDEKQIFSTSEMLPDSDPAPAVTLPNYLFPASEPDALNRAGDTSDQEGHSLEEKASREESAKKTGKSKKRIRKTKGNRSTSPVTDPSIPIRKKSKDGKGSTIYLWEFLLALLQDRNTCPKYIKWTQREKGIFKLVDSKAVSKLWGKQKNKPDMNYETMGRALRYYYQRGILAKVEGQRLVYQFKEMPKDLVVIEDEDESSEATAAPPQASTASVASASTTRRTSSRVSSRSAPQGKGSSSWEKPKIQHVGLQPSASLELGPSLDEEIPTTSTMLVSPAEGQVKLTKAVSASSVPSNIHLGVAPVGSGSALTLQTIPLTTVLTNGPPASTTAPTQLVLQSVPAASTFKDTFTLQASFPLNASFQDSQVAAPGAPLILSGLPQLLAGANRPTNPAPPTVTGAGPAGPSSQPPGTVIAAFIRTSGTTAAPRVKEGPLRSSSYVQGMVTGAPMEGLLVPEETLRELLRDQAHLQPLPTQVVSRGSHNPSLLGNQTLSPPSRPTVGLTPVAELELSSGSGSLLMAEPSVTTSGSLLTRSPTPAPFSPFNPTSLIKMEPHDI
In short: as §1

ELK4 = target: T3, ELK4 (Homo sapiens, UniProt P28324-2 1-405); conditions: protein: recombinant; tags: N-terminal GST; dsDNA, one strand shown
T3 sequence: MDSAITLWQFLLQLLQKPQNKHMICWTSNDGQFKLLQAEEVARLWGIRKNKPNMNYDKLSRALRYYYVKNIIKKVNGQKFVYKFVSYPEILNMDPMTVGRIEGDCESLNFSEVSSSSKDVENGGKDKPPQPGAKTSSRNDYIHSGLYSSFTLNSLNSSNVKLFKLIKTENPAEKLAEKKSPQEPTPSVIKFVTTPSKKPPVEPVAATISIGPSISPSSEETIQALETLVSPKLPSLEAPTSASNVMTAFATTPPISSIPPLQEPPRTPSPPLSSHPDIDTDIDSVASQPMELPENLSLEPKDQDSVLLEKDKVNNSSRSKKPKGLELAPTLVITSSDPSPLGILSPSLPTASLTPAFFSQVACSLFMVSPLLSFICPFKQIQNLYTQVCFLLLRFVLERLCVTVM
In short: as §1

ETV2 = target: T4, ETV2 (Homo sapiens, UniProt O00321 1-342); conditions: protein: recombinant; tags: N-terminal GST; dsDNA, one strand shown
T4 sequence: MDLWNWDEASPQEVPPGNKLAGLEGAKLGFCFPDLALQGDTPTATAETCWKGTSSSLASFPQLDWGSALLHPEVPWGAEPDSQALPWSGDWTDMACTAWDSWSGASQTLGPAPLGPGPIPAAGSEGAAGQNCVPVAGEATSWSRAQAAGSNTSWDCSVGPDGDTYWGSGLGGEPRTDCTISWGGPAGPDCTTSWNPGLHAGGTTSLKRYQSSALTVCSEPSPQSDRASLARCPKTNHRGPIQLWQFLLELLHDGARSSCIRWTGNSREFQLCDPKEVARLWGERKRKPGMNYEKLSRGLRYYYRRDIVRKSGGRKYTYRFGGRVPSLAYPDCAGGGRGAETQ
In short: as §1

ELF3 = target: T5, ELF3 (Homo sapiens, UniProt P78545 1-371); conditions: protein: recombinant; tags: N-terminal GST; dsDNA, one strand shown
T5 sequence: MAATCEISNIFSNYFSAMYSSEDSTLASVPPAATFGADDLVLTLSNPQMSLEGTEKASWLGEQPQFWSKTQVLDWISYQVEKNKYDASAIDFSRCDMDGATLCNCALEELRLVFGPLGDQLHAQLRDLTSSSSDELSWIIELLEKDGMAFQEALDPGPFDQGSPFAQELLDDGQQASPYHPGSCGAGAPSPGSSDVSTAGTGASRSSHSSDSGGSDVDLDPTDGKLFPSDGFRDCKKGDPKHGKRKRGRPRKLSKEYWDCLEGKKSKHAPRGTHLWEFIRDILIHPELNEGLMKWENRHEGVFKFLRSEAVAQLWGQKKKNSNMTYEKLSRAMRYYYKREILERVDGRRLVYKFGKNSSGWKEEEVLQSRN
In short: as §1

CRX = CRX (Homo sapiens, UniProt O43186 1-299); conditions: protein: recombinant; tags: N-terminal GST; dsDNA, one strand shown
Sequence of CRX (O43186 whole entry): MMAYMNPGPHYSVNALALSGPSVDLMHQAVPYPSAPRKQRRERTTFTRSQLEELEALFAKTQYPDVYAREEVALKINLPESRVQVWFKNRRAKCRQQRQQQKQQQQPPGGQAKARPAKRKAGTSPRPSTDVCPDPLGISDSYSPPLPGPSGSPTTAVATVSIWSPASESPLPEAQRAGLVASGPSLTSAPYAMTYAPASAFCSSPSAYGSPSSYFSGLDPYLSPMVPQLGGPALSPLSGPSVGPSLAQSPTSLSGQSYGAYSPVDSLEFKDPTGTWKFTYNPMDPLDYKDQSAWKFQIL
In short: as §1

ETV1 = ETV1 (Homo sapiens, UniProt P50549 1-477); conditions: protein: recombinant; tags: N-terminal GST; dsDNA, one strand shown
Sequence of ETV1 (P50549 whole entry): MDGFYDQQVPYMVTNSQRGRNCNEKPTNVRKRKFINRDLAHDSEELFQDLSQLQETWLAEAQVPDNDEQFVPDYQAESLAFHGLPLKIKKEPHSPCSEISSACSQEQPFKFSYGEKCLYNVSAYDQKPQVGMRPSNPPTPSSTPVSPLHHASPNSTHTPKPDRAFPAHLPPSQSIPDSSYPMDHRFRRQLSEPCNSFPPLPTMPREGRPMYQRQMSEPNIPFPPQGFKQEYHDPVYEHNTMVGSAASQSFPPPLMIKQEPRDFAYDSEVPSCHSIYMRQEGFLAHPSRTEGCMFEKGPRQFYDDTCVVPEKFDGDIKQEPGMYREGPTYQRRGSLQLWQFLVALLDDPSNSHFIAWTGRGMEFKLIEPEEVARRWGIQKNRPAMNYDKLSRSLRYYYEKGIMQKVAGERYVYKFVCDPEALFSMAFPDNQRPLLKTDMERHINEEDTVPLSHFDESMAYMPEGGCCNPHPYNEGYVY
In short: as §1

ERF = target: T6, ERF (Homo sapiens, UniProt P50548 1-548); conditions: protein: recombinant; tags: N-terminal GST; dsDNA, one strand shown
T6 sequence: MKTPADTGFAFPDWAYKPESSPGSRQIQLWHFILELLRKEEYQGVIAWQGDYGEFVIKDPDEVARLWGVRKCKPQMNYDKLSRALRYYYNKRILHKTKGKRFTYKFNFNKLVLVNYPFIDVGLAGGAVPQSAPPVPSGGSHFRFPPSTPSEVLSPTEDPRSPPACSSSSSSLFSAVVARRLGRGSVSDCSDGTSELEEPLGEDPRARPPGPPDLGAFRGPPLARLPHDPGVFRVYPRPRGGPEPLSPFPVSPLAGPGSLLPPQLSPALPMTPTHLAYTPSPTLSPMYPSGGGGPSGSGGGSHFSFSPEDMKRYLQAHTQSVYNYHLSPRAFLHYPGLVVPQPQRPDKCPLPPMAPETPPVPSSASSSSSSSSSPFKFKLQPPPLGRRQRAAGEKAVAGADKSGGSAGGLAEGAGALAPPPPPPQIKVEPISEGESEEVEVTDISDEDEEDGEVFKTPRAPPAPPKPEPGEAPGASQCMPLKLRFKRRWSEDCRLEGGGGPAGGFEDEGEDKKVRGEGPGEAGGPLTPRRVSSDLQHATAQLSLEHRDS
In short: as §1

ETV3L = target: T7, ETV3L (Homo sapiens, UniProt Q6ZN32 1-361); conditions: protein: recombinant; tags: N-terminal GST; dsDNA, one strand shown
T7 sequence: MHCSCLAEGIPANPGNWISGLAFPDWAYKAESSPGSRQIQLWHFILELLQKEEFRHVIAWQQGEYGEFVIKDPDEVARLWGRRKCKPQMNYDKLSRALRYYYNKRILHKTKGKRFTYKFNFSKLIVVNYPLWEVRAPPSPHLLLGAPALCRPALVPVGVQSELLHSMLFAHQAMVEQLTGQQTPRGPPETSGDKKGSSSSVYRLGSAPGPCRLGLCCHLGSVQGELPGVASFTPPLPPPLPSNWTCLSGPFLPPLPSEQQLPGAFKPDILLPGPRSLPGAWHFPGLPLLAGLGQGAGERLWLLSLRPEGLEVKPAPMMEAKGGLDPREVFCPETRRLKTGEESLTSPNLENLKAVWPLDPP
In short: as §1

ETS2 = target: T8, ETS2 (Homo sapiens, UniProt P15036 1-469); conditions: protein: recombinant; tags: N-terminal GST; dsDNA, one strand shown
T8 sequence: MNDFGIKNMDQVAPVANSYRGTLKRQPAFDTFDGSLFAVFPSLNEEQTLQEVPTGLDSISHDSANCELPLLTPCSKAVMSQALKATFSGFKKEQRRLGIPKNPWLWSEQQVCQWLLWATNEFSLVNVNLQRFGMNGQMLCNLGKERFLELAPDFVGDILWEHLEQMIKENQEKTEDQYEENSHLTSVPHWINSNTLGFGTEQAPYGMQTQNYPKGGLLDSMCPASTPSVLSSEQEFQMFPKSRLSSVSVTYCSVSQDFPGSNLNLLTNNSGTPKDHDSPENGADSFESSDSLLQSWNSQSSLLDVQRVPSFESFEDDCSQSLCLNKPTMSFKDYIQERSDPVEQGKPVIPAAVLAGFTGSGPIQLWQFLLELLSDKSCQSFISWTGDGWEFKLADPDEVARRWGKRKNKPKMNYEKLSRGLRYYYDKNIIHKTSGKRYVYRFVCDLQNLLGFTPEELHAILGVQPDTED
In short: as §1

SPDEF = target: T9, SPDEF (Homo sapiens, UniProt O95238 1-335); conditions: protein: recombinant; tags: N-terminal GST; dsDNA, one strand shown
T9 sequence: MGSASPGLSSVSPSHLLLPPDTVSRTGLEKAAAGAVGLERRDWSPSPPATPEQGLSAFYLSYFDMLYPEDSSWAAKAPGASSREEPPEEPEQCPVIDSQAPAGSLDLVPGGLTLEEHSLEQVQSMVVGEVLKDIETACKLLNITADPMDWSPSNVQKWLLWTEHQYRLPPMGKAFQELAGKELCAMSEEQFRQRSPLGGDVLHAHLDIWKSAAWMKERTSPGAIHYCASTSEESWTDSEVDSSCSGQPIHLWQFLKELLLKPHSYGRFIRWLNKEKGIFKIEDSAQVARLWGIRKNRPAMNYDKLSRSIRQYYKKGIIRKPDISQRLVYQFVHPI
In short: as §1

ETV7 = target: T10, ETV7 (Homo sapiens, UniProt Q9Y603 1-341); conditions: protein: recombinant; tags: N-terminal GST; dsDNA, one strand shown
T10 sequence: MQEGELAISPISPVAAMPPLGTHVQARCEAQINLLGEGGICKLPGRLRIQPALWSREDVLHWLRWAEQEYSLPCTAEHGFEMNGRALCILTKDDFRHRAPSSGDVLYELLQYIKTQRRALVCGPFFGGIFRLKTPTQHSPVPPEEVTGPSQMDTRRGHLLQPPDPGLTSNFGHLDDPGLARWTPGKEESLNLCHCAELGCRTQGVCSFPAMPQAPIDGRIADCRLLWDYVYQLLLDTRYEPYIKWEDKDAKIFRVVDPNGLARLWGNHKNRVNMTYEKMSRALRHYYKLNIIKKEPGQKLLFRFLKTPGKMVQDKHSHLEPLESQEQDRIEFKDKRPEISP
In short: as §1

ELF5 = target: T11, ELF5 (Homo sapiens, UniProt Q9UKW6-2 1-255); conditions: protein: recombinant; tags: N-terminal GST; dsDNA, one strand shown
T11 sequence: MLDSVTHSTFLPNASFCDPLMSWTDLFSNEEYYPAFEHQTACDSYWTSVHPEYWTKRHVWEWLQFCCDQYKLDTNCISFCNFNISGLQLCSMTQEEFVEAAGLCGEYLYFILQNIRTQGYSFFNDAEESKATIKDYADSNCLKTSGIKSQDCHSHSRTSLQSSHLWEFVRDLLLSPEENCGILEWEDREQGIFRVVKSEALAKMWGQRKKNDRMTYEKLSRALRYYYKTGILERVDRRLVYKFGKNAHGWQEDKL
In short: as §1

ETV3 = target: T12, ETV3 (Homo sapiens, UniProt P41162-2 1-143); conditions: protein: recombinant; tags: N-terminal GST; dsDNA, one strand shown
T12 sequence: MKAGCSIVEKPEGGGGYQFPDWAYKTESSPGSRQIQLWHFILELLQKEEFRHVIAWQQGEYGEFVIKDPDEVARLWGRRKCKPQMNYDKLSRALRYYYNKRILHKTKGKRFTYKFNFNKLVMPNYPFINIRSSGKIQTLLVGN
In short: as §1

ETV6 = ETV6 (Homo sapiens, UniProt P41212 1-452); conditions: protein: recombinant; tags: N-terminal GST; dsDNA, one strand shown
Sequence of ETV6 (P41212 whole entry): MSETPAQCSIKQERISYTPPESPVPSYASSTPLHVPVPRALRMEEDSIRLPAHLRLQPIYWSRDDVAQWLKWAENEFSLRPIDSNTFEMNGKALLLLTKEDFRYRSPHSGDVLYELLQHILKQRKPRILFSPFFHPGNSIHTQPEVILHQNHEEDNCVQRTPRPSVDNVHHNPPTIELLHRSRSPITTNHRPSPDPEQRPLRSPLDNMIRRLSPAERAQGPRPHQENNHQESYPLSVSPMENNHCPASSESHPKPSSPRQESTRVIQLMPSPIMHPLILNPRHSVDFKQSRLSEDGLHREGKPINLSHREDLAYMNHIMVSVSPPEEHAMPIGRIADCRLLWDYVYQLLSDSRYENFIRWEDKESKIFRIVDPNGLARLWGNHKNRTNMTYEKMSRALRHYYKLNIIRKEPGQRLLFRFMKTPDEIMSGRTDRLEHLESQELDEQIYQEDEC
In short: as §1

Sequence	binding signal (FEV)	binding signal (ETV5)	binding signal (HSF1)	binding signal (SPIC)	binding signal (ELF4)	binding signal (ELK4)	binding signal (ETV2)	binding signal (ELF3)	binding signal (CRX)	binding signal (ETV1)	binding signal (ERF)	binding signal (ETV3L)	binding signal (ETS2)	binding signal (SPDEF)	binding signal (ETV7)	binding signal (ELF5)	binding signal (ETV3)	binding signal (ETV6)
CTACCG	1.7 fold enrichment (6-mer frequency, TF over GST control)	1.64 fold enrichment (6-mer frequency, TF over GST control)	1.16 fold enrichment (6-mer frequency, TF over GST control)	1.62 fold enrichment (6-mer frequency, TF over GST control)	1.59 fold enrichment (6-mer frequency, TF over GST control)	1.38 fold enrichment (6-mer frequency, TF over GST control)	1.47 fold enrichment (6-mer frequency, TF over GST control)	1.67 fold enrichment (6-mer frequency, TF over GST control)	1.02 fold enrichment (6-mer frequency, TF over GST control)	1.62 fold enrichment (6-mer frequency, TF over GST control)	1.62 fold enrichment (6-mer frequency, TF over GST control)	1.69 fold enrichment (6-mer frequency, TF over GST control)	1.63 fold enrichment (6-mer frequency, TF over GST control)	1.63 fold enrichment (6-mer frequency, TF over GST control)	1.54 fold enrichment (6-mer frequency, TF over GST control)	1.64 fold enrichment (6-mer frequency, TF over GST control)	1.58 fold enrichment (6-mer frequency, TF over GST control)	1.53 fold enrichment (6-mer frequency, TF over GST control)
TGAACA	1.21 fold enrichment (6-mer frequency, TF over GST control)	1.2 fold enrichment (6-mer frequency, TF over GST control)	1.18 fold enrichment (6-mer frequency, TF over GST control)	1.29 fold enrichment (6-mer frequency, TF over GST control)	1.24 fold enrichment (6-mer frequency, TF over GST control)	1.4 fold enrichment (6-mer frequency, TF over GST control)	1.27 fold enrichment (6-mer frequency, TF over GST control)	1.3 fold enrichment (6-mer frequency, TF over GST control)	1.06 fold enrichment (6-mer frequency, TF over GST control)	1.27 fold enrichment (6-mer frequency, TF over GST control)	1.27 fold enrichment (6-mer frequency, TF over GST control)	1.31 fold enrichment (6-mer frequency, TF over GST control)	1.18 fold enrichment (6-mer frequency, TF over GST control)	1.22 fold enrichment (6-mer frequency, TF over GST control)	1.21 fold enrichment (6-mer frequency, TF over GST control)	1.26 fold enrichment (6-mer frequency, TF over GST control)	1.25 fold enrichment (6-mer frequency, TF over GST control)	1.21 fold enrichment (6-mer frequency, TF over GST control)

From paper PMC7862700, “An all-to-all approach to the identification of sequence-specific readers for epigenetic DNA modifications on cytosine”
